# Assay results from paper PMC7862700, “An all-to-all approach to the identification of sequence-specific readers for epigenetic DNA modifications on cytosine”.
# How the values were obtained:
# Assay in all cases: DAPPL (digital affinity profiling via proximity ligation, sequencing); 10 mM Tris-HCl pH 7.5, 50 mM NaCl, 1 mM DTT, 4% glycerol, room temperature, 30 min; GST-TFs on glutathione beads, 16-mer random dsDNA library, 0.1% formaldehyde crosslink after washing; high values mean tight binding
# FLI1 = target: T1, FLI1 (Homo sapiens, UniProt Q01543 1-452); conditions: protein: recombinant; tags: N-terminal GST; dsDNA, one strand shown
# T1 sequence: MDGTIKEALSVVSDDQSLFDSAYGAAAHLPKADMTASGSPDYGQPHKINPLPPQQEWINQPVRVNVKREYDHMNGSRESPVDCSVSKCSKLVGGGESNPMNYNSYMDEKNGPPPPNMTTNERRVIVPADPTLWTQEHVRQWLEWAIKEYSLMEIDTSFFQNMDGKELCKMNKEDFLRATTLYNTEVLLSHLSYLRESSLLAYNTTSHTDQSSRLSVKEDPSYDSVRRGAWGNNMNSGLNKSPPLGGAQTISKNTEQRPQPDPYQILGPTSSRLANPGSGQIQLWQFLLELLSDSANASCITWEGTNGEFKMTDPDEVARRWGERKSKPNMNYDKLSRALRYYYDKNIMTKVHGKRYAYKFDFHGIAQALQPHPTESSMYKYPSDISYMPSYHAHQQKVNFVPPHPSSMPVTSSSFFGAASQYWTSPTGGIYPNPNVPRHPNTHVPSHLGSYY
# In short: (§1)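 A tag-only sample was pooled with DNA-barcoded human transcription factors that had been expressed in yeast as GST fusions and captured on glutathione beads. The pools were incubated for 30 min at room temperature with 200 nmole of a random double-stranded 16-mer DNA library in Tris/NaCl/DTT/glycerol buffer, then washed, crosslinked with 0.1% formaldehyde, proximity-ligated (BsaI/T4 ligase, 1 h, 37 °C), PCR-amplified and sequenced on an Illumina NextSeq500. Binding signal is each hexamer's read frequency for a factor divided by its frequency for the tag-only sample.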
# ELK1 = target: T2, ELK1 (Homo sapiens, UniProt P19419 1-428); conditions: protein: recombinant; tags: N-terminal GST; dsDNA, one strand shown
# T2 sequence: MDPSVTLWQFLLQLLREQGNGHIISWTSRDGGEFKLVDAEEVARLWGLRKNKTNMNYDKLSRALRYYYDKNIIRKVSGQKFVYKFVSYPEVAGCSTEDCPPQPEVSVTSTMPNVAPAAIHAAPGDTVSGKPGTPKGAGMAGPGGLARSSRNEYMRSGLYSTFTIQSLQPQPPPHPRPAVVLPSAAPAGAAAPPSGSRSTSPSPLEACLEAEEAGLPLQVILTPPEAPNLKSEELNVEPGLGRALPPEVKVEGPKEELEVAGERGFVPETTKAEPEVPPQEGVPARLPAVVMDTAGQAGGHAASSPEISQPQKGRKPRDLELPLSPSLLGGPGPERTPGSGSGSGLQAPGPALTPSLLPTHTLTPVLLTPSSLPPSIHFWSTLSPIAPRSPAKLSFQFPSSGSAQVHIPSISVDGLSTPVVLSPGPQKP
# In short: as §1
# GABPA = target: T3, GABPA (Homo sapiens, UniProt Q06546 1-454); conditions: protein: recombinant; tags: N-terminal GST; dsDNA, one strand shown
# T3 sequence: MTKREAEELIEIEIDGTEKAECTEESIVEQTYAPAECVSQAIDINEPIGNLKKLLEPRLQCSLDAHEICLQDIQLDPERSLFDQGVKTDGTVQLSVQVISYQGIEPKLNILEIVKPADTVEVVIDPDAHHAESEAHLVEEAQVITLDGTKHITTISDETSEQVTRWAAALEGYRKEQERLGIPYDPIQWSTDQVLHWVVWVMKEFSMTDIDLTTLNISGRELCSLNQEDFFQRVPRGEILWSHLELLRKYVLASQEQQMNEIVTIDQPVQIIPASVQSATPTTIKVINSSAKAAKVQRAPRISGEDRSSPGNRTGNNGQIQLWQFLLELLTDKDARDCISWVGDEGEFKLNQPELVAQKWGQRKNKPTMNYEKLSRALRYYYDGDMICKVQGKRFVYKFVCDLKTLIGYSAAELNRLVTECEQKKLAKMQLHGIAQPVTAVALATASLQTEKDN
# In short: as §1
# ERG = target: T4, ERG (Homo sapiens, UniProt P11308 1-479); conditions: protein: recombinant; tags: N-terminal GST; dsDNA, one strand shown
# T4 sequence: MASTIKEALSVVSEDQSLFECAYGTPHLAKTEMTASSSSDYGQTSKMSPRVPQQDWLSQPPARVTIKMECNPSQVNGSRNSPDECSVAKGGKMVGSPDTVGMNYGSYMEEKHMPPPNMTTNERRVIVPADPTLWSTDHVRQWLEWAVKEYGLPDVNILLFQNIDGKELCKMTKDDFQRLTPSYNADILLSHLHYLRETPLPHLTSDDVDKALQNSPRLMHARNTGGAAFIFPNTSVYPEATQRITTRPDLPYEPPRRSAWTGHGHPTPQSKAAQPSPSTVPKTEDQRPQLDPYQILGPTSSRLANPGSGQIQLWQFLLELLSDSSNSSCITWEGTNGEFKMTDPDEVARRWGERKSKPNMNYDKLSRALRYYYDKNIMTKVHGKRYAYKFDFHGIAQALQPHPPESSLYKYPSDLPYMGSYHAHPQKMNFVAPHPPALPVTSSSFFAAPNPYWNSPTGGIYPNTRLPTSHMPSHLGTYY
# In short: as §1
# ELF1 = ELF1 (Homo sapiens, UniProt P32519 1-619); conditions: protein: recombinant; tags: N-terminal GST; dsDNA, one strand shown
# ELF1, sequence (P32519 whole entry): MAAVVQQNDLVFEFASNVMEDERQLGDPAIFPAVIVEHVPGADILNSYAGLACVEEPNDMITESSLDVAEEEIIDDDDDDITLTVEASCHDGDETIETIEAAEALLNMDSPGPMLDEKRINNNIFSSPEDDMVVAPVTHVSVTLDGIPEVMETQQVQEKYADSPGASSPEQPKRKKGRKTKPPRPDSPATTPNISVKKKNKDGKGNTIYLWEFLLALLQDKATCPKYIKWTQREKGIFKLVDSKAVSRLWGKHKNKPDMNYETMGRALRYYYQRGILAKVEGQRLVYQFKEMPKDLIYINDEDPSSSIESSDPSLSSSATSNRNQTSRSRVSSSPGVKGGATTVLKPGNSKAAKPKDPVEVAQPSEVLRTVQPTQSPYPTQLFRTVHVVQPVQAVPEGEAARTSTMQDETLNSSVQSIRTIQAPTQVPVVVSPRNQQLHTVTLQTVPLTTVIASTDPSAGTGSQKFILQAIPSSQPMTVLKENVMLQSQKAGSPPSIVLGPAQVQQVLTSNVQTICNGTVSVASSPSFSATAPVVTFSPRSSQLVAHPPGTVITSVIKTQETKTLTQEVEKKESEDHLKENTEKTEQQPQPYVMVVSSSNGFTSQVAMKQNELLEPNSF
# In short: as §1
# EHF = target: T5, EHF (Homo sapiens, UniProt Q9NZC4 1-300); conditions: protein: recombinant; tags: N-terminal GST; dsDNA, one strand shown
# T5 sequence: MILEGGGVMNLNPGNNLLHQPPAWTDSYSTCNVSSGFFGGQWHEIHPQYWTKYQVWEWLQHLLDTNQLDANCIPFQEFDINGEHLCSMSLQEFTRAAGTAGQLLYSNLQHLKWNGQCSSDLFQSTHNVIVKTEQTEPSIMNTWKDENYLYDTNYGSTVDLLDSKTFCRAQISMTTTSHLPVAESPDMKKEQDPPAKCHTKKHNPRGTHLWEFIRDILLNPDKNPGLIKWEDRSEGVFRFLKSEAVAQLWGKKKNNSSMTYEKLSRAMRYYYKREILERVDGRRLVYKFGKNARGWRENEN
# In short: as §1
# SPI1 = SPI1 (Homo sapiens, UniProt P17947 1-270); conditions: protein: recombinant; tags: N-terminal GST; dsDNA, one strand shown
# In short: as §1
# SPIB = SPIB (Homo sapiens, UniProt Q01892 1-262); conditions: protein: recombinant; tags: N-terminal GST; dsDNA, one strand shown
# SPIB, sequence (Q01892 whole entry): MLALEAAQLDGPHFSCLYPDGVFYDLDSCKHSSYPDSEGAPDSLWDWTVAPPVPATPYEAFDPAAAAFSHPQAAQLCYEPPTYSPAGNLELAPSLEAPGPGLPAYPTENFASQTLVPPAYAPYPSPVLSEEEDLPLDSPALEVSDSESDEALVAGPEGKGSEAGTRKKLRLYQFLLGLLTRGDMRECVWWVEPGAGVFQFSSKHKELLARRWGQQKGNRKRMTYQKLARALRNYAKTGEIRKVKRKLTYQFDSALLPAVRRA
# In short: as §1
# ELK3 = target: T6, ELK3 (Homo sapiens, UniProt P41970 1-407); conditions: protein: recombinant; tags: N-terminal GST; dsDNA, one strand shown
# T6 sequence: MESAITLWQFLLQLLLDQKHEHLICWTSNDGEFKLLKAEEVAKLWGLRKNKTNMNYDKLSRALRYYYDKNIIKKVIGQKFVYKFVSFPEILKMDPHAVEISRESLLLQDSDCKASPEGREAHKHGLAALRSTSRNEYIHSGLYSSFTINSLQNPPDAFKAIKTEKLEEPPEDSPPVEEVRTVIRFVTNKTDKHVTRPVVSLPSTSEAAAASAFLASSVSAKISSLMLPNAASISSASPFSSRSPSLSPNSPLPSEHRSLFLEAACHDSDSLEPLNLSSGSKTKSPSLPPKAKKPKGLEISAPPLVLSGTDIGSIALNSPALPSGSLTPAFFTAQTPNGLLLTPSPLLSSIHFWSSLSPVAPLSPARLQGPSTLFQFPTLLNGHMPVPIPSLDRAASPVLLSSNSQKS
# In short: as §1
# FEV = target: T7, FEV (Homo sapiens, UniProt Q99581 1-238); conditions: protein: recombinant; tags: N-terminal GST; dsDNA, one strand shown
# T7 sequence: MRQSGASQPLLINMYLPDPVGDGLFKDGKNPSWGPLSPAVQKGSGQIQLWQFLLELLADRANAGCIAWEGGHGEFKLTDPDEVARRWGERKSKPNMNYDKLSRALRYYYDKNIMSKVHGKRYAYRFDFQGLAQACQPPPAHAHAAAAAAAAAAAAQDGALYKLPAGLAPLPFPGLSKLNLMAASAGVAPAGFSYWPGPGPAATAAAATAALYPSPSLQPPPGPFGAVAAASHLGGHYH
# In short: as §1
# ETV5 = ETV5 (Homo sapiens, UniProt P41161 1-510); conditions: protein: recombinant; tags: N-terminal GST; dsDNA, one strand shown
# ETV5, sequence (P41161 whole entry): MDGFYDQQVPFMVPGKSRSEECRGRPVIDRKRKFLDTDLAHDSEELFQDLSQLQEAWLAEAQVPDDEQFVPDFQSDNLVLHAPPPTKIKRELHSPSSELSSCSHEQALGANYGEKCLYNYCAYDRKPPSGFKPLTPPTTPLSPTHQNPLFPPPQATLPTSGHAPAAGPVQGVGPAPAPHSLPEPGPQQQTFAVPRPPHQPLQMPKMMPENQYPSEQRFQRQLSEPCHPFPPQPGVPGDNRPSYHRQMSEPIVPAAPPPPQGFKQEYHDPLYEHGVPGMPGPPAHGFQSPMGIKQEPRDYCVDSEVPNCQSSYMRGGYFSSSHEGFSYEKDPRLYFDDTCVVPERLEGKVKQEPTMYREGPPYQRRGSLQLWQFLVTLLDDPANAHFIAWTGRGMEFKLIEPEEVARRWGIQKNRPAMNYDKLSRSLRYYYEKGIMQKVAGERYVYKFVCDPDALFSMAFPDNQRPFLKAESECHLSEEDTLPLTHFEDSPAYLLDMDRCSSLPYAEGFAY
# In short: as §1
# HSF1 = HSF1 (Homo sapiens, UniProt Q00613 1-529); conditions: protein: recombinant; tags: N-terminal GST; chain copies: 3; dsDNA, one strand shown
# HSF1, sequence (Q00613 whole entry): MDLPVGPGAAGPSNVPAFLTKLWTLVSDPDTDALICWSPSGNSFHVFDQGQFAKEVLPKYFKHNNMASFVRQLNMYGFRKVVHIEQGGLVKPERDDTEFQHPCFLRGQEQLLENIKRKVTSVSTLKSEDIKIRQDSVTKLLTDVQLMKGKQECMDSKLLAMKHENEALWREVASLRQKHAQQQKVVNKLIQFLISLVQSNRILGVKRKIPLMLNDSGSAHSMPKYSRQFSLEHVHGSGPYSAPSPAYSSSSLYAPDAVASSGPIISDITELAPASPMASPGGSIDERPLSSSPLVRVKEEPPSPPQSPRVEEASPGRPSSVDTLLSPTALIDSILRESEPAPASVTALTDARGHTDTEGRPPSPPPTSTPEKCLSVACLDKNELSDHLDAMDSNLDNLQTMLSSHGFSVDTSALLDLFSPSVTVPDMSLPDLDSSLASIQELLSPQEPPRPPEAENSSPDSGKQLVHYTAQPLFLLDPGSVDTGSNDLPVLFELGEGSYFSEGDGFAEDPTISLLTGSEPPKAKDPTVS
# In short: as §1
# ELF4 = ELF4 (Homo sapiens, UniProt Q99607 1-663); conditions: protein: recombinant; tags: N-terminal GST; dsDNA, one strand shown
# ELF4, sequence (Q99607 whole entry): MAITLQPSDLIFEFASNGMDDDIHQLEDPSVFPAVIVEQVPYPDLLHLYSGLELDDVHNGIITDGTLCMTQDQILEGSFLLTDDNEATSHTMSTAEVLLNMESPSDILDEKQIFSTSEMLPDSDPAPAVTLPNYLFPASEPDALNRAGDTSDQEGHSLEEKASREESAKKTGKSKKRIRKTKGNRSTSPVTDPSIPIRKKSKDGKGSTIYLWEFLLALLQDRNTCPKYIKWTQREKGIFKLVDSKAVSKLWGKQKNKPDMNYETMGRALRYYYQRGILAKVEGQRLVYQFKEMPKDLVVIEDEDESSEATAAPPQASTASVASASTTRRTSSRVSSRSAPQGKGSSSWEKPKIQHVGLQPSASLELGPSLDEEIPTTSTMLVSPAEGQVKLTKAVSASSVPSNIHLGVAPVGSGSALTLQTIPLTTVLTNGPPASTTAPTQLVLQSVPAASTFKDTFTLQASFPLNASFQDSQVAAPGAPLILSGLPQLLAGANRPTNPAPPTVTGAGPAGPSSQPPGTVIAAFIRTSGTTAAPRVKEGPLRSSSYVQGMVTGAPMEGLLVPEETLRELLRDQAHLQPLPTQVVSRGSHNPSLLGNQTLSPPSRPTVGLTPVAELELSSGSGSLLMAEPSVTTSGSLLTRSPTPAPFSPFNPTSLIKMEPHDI
# In short: as §1
# ELK4 = target: T8, ELK4 (Homo sapiens, UniProt P28324-2 1-405); conditions: protein: recombinant; tags: N-terminal GST; dsDNA, one strand shown
# T8 sequence: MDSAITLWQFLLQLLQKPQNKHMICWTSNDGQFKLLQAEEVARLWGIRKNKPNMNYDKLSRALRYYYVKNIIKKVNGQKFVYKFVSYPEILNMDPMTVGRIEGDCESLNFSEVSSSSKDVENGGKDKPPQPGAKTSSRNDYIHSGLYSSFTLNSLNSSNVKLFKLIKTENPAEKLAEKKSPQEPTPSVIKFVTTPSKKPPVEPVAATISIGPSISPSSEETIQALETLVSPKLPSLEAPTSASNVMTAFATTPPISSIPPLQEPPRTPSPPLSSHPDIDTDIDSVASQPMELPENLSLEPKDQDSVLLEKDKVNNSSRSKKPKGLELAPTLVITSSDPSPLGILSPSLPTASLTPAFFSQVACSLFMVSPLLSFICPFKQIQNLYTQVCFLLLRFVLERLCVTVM
# In short: as §1
# ETV2 = target: T9, ETV2 (Homo sapiens, UniProt O00321 1-342); conditions: protein: recombinant; tags: N-terminal GST; dsDNA, one strand shown
# T9 sequence: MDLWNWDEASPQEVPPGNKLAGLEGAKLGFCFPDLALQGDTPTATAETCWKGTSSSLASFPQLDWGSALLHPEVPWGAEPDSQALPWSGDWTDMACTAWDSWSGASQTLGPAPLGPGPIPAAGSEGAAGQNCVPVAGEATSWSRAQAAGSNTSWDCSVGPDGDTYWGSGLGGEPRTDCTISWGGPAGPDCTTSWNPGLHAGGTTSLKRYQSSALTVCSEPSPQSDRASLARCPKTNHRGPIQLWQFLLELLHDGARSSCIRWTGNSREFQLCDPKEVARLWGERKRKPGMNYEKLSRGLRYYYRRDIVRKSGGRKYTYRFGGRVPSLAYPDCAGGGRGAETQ
# In short: as §1
# ELF3 = target: T10, ELF3 (Homo sapiens, UniProt P78545 1-371); conditions: protein: recombinant; tags: N-terminal GST; dsDNA, one strand shown
# T10 sequence: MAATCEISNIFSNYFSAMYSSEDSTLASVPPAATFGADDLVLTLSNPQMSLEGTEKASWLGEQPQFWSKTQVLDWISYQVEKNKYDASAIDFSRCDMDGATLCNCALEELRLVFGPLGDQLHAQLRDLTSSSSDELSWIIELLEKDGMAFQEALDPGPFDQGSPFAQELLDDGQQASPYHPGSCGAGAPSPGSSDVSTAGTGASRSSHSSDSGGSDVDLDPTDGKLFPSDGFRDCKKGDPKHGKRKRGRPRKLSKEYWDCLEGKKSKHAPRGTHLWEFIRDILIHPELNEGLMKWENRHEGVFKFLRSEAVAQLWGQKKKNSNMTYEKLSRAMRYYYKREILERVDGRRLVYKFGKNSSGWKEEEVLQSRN
# In short: as §1
# CRX = CRX (Homo sapiens, UniProt O43186 1-299); conditions: protein: recombinant; tags: N-terminal GST; dsDNA, one strand shown
# CRX, sequence (O43186 whole entry): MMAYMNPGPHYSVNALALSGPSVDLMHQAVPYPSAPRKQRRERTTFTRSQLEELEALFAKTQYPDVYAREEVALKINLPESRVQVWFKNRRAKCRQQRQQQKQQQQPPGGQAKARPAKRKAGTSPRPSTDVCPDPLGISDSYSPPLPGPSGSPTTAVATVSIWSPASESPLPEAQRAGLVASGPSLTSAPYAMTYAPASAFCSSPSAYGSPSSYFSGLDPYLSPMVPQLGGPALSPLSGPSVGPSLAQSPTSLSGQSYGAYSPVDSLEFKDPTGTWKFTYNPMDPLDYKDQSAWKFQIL
# In short: as §1
# ETV1 = ETV1 (Homo sapiens, UniProt P50549 1-477); conditions: protein: recombinant; tags: N-terminal GST; dsDNA, one strand shown
# ETV1, sequence (P50549 whole entry): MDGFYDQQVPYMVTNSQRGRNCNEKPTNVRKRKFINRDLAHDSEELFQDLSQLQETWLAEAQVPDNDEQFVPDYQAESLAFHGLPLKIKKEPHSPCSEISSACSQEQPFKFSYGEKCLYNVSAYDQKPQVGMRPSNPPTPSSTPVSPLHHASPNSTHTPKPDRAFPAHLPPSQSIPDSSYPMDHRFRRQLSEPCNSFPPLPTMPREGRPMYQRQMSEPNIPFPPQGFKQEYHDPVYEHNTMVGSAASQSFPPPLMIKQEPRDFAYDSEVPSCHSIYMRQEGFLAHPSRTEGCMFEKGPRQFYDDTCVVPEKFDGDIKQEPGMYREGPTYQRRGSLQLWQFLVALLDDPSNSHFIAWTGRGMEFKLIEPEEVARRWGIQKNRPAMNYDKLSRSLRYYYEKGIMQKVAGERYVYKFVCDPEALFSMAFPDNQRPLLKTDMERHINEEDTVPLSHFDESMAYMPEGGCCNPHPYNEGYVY
# In short: as §1
sequence,measurement,setting,value
AAGCTC,binding signal,FLI1,"1.22 fold enrichment (6-mer frequency, TF over GST control)"
same,binding signal,ELK1,"1.22 fold enrichment (6-mer frequency, TF over GST control)"
same,binding signal,GABPA,"1.25 fold enrichment (6-mer frequency, TF over GST control)"
same,binding signal,ERG,"1.17 fold enrichment (6-mer frequency, TF over GST control)"
same,binding signal,ELF1,"1.2 fold enrichment (6-mer frequency, TF over GST control)"
same,binding signal,EHF,"1.15 fold enrichment (6-mer frequency, TF over GST control)"
same,binding signal,SPI1,"1.12 fold enrichment (6-mer frequency, TF over GST control)"
same,binding signal,SPIB,"1.11 fold enrichment (6-mer frequency, TF over GST control)"
same,binding signal,ELK3,"1.09 fold enrichment (6-mer frequency, TF over GST control)"
same,binding signal,FEV,"1.14 fold enrichment (6-mer frequency, TF over GST control)"
same,binding signal,ETV5,"1.16 fold enrichment (6-mer frequency, TF over GST control)"
same,binding signal,HSF1,"1.42 fold enrichment (6-mer frequency, TF over GST control)"
same,binding signal,ELF4,"1.21 fold enrichment (6-mer frequency, TF over GST control)"
same,binding signal,ELK4,"1.2 fold enrichment (6-mer frequency, TF over GST control)"
same,binding signal,ETV2,"1.15 fold enrichment (6-mer frequency, TF over GST control)"
same,binding signal,ELF3,"1.2 fold enrichment (6-mer frequency, TF over GST control)"
same,binding signal,CRX,"1.68 fold enrichment (6-mer frequency, TF over GST control)"
same,binding signal,ETV1,"1.22 fold enrichment (6-mer frequency, TF over GST control)"
